Inconclusive results are not listed. The source made the active and inactive calls. Unless noted, calls follow the shape of the dose curve; as a rule, active = well fitted curve in the direction sought with a large enough effect; inconclusive = small, poorly fitted or top-dose-only effect, or another doubt; inactive = no such curve, though single readings can be large; an effect the other way counts as inactive or inconclusive.
Legend:
[1] = Stat Signaling Pathway (AID 446; active = well fitted curve in either direction with a large enough effect, not every such curve was filed as active;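 also: ME-180 cervical cancer cells given 40 pM IL-6 alongside compound; SIE-controlled beta-lactamase reporter measured as 460/530 nm FRET emission ratio; % is scaled to controls: 0 for no effect and ±100 for the full control effect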)
Method in brief: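 ME-180 cells carrying a SIE-driven beta-lactamase reporter are stimulated with 40 pM IL-6 for 5 h at 37C in the presence of compound. The 460/530 nm FRET substrate ratio is read after 2.5 h at RT. Data are normalised to 300 pM IL-6 and to 125 nM JAK inhibitor controls.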

[2] = molecular target: Mitogen-activated protein kinase 10 (Mus musculus) (UniProt Q61831); experiment: JNK3 AlphaScreen Assay (AID 530; active = well fitted curve in either direction with a large enough effect, not every such curve was filed as active;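 also: kinase came from lysate of stimulated human HepG2 cells; signal reports phosphorylation of biotinylated GST-cJun 1-79 at Ser73 with 10 µM ATP; % is scaled to controls: 0 for no effect and ±100 for the full control effect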)
Method in brief: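 Inhibitors reduce antibody binding to phosphorylated biotin-cJun, lowering AlphaScreen luminescence. Lysates from HepG2 cells pre-activated by IL-1beta plus TNF-alpha supplied JNK3; compounds were titrated.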

[3] = Cell Viability - N2a (AID 540);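 also: plate controls were DMSO alone for no effect and tamoxifen control for full effect; nearly all actives have a fitted effect of over 45% in size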
Method in brief: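 Luminescent ATP signal (CellTiter-Glo, 20 min at room temperature) served as the viability read-out after N2a cells were treated with compounds for 40 hours at 37 °C. Concentration-response data were fitted to the Hill equation for AC50.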

[4] = Cell Viability - NIH 3T3 (AID 541);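 also: plate controls were DMSO alone for no effect and tamoxifen positive control for full effect; nearly all actives have a fitted effect of over 25% in size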
Method in brief: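 Luminescent ATP signal (CellTiter-Glo) served as the viability read-out after NIH 3T3 cells were exposed to compounds over a concentration range for 40 hr at 37 °C. Hill-equation modelling of concentration-response data gave AC50.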

[5] = Cell Viability - HUV-EC-C (AID 542); also: % is scaled to controls: 0 for no effect and ±100 for the full control effect; nearly all actives have a fitted effect of over 35% in size
Method in brief: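 qHTS cytotoxicity: HUV-EC-C, 1000 cells/well, 5 hr settle, compound 40 hr 37 °C, CellTiter-Glo, luminescence. AC50 via Hill equation.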

[6] = Cell Viability - H-4-II-E (AID 543); also: % is scaled to controls: 0 for no effect and ±100 for the full control effect; nearly all actives have a fitted effect of over 35% in size
Method in brief: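 Luminescent ATP signal (CellTiter-Glo) served as the viability read-out, with cytotoxicity seen as a concentration-dependent ATP drop. Cells were treated for 40 hours in complete medium. AC50 values derive from Hill-equation modelling.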

[7] = Cell Viability - SH-SY5Y (AID 544); details: SH-SY5Y neuroblastoma cell viability; at 92.2 µM (top of the series);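 also: 0% = DMSO alone and -100% = 100 µM tamoxifen; nearly all actives have a fitted effect of over 55% in size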
Method in brief: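 Luminescent ATP read-out (CellTiter-Glo) measures loss of viable SH-SY5Y neuroblastoma cells after 40 hr compound exposure at 37 °C. AC50 values derive from standard Hill modelling of qHTS concentration-response data.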

[8] = Cell Viability - Renal Proximal Tubule (AID 545);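 also: 0% = DMSO only and -100% = 100 µM tamoxifen; nearly all actives have a fitted effect of over 40% in size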
Method in brief: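 Rat renal proximal tubule primary cells, 1000/well, exposed to compounds for 40 hr at 37 °C in complete medium; cellular ATP read by CellTiter-Glo luminescence. AC50 from concentration-response fitted with standard Hill equation.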

[9] = molecular target: Glucocorticoid receptor (Homo sapiens) (UniProt P04150); experiment: GR-GFP Redistribution (AID 450;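 active = compounds whose dose series gives a full or clear partial fitted curve of increased nuclear translocation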; also: potency is read from the fitted curve at half-maximal effect); details: U2OS GR-GFP nuclear translocation, laser cytometry, 2 h
[10] = molecular target: Glucocorticoid receptor (Homo sapiens) (UniProt P04150); experiment: GR-EFC Redistribution (AID 451; calls by dose curve; also: potency is read from the fitted curve at half-maximal effect); details: CHO-K1 GR-EFC translocation, beta-gal luminescence, 2 h
Method in brief: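 CHO-K1 cells stably expressing nuclear-localized β-gal enzyme acceptor and GR fused C-terminally to the enzyme donor fragment; ligand-driven nuclear translocation restores β-gal by complementation. Compounds titrated up to 46 uM final, 2 h at 37 °C; luminescence read.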

Sequence of Glucocorticoid receptor (Homo sapiens) (P04150 whole entry, looked up, the tested form may be a part): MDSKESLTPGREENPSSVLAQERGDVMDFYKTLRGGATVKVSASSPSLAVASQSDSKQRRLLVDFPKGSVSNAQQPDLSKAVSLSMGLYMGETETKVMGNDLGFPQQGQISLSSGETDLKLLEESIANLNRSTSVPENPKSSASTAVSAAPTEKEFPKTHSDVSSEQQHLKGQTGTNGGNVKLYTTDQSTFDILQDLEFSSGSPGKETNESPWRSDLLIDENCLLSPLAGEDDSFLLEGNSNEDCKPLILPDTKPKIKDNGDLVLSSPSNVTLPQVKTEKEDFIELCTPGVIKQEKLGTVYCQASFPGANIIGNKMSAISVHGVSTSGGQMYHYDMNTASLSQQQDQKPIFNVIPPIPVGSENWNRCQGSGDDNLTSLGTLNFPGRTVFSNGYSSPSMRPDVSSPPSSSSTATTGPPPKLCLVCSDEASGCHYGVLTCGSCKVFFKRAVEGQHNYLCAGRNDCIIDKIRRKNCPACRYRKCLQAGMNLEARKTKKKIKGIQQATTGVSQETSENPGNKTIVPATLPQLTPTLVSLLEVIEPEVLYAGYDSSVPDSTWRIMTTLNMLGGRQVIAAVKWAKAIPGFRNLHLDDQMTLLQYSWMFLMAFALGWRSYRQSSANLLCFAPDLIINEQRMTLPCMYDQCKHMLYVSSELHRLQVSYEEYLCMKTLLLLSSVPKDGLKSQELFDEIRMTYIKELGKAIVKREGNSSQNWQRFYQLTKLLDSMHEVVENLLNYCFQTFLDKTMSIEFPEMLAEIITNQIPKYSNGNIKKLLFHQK

O=S1(=O)OC(c2ccc(O)cc2)(c2ccc(O)cc2)c2ccccc21
inactive: outcome [1] | outcome [2]

CC(=O)N[C@@H](CC(C)C)C(=O)O
inactive: outcome [1] | outcome [2]

CCCCCC(N)=O
inactive: outcome [2] | outcome [3] | outcome [4] | outcome [5] | outcome [6] | viability change, negative = cytotoxic [7] -5.16% | outcome [8]

Cn1c(=O)c2c(ncn2CCO)n(C)c1=O
inactive: outcome [1] | outcome [2]

CC(=O)Nc1ccc(C(=O)O)cc1
inactive: outcome [2] | outcome [3] | outcome [4] | outcome [5] | outcome [6] | viability change, negative = cytotoxic [7] -7.67% | outcome [8]

O=C(O)CCCCC1CCSS1 (stereo unspecified)
inactive: outcome [2] | outcome [3] | outcome [4] | outcome [5] | outcome [6] | viability change, negative = cytotoxic [7] -17.1% | outcome [8]

C[C@@H](N)C(=O)O
inactive: Potency [9] > 46 µM | Potency [10] > 46 µM | outcome [2]

O=C(O)COC(=O)Cc1ccccc1Nc1c(Cl)cccc1Cl
inactive: outcome [1] | outcome [2]

CCCCC1(COC(=O)CCC(=O)O)C(=O)N(c2ccccc2)N(c2ccccc2)C1=O
inactive: outcome [1] | outcome [2]

Cc1ncc(CO)c(CN)c1O
inactive: outcome [1] | outcome [2]

CC(=O)Nc1cccc(O)c1
inactive: outcome [2] | outcome [3] | outcome [4] | outcome [5] | outcome [6] | viability change, negative = cytotoxic [7] 15.1% | outcome [8]

CC[N+](CC)(CC(=O)Nc1c(C)cccc1C)Cc1ccccc1
inactive: outcome [1] | outcome [2]

O=C(Cn1ccnc1[N+](=O)[O-])NCCO
inactive: outcome [1] | outcome [2]

CCCCCCCC(=O)OCC(COC(=O)CCCCCCC)OC(=O)CCCCCCC
inactive: outcome [2] | outcome [3] | outcome [4] | outcome [5] | outcome [6] | viability change, negative = cytotoxic [7] -12.2% | outcome [8]

Cc1cc(=O)[nH]c(=S)[nH]1
inactive: outcome [2] | outcome [3] | outcome [4] | outcome [5] | outcome [6] | viability change, negative = cytotoxic [7] -4.62% | outcome [8]

CCN(CC)C(=O)c1cccc(C)c1
inactive: outcome [2] | outcome [3] | outcome [5] | outcome [6] | viability change, negative = cytotoxic [7] -22.4% | outcome [8]

O=C1c2cccc(O)c2C(=O)c2c(O)cccc21
inactive: outcome [3] | outcome [5] | outcome [6] | outcome [8]

NCc1ccc(S(N)(=O)=O)cc1
inactive: outcome [1] | outcome [2]

C[N+](C)(C)CC[N+]1(C)Cc2c(Cl)c(Cl)c(Cl)c(Cl)c2C1
inactive: Potency [9] > 46 µM | Potency [10] > 46 µM | outcome [2]

CCCC(O)C(CC)CO (stereo unspecified)
inactive: outcome [2] | outcome [3] | outcome [4] | outcome [5] | outcome [6] | viability change, negative = cytotoxic [7] -7.87% | outcome [8]

FC(F)(F)C(Cl)Br (stereo unspecified)
inactive: outcome [2] | outcome [3] | outcome [4] | outcome [5] | outcome [6] | viability change, negative = cytotoxic [7] -0.71% | outcome [8]

O=C(c1ccccc1)C(O)c1ccccc1 (stereo unspecified)
inactive: outcome [2] | outcome [3] | outcome [4] | outcome [5] | outcome [6] | viability change, negative = cytotoxic [7] -3.66% | outcome [8]

CC[N+](C)(CC)CCOC(=O)C1c2ccccc2Oc2ccccc21
inactive: outcome [1] | outcome [2]

CCS(=O)(=O)CCn1c([N+](=O)[O-])cnc1C
inactive: outcome [1] | outcome [2]

O=C1c2ccccc2S(=O)(=O)N1CCCCN1CCN(c2ncccn2)CC1
inactive: Potency [9] > 46 µM | Potency [10] > 46 µM | outcome [2]

CC(C)=CCC/C(C)=C/CO
inactive: Potency [9] > 46 µM | Potency [10] > 9.22 µM | outcome [2]

C=CCNC(N)=S
inactive: outcome [2] | outcome [3] | outcome [4] | outcome [5] | outcome [6] | viability change, negative = cytotoxic [7] -6.07% | outcome [8]

CC(=O)Nc1ccccc1
inactive: outcome [2] | outcome [3] | outcome [4] | outcome [5] | outcome [6] | viability change, negative = cytotoxic [7] -26.9% | outcome [8]

COc1ccc(O)cc1
inactive: outcome [2] | outcome [5] | outcome [6] | viability change, negative = cytotoxic [7] 4.2% | outcome [8]

CN(C(=O)c1c(O)c2ccccc2n(C)c1=O)c1ccccc1
inactive: Potency [9] > 46 µM | Potency [10] > 46 µM | outcome [2]

CC1CC(OC(=O)c2ccccc2O)CC(C)(C)C1 (stereo unspecified)
inactive: outcome [2] | outcome [3] | outcome [4] | outcome [5] | outcome [6] | viability change, negative = cytotoxic [7] -0.877% | outcome [8]
